# Compound activity (PubChem)
# Most compounds without a hit are left out; they make up all but 5.5% or so of the library.
# VP16 counter: inhibits Gal4-VP16 luciferase reporter, ROR gamma counter-screen. Drosophila S2 Gal4-VP16 UAS-luciferase, luminescence, 20 h. Potency, µM (doses to about 53.6 µM), for the others: at the top dose activity, negative = inhibition, most hits filed as inhibitors. 3.5% of 310,000 active. AID 2546;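 note: Gal4-VP16 expression switched on by copper sulfate through the metallothionein promoter; potency is the fitted concentration of half-maximal effect; % is set by controls: 0 for no effect and ±100 for the full control effect; nearly all actives have a fitted effect of over 50% in size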
# MBNL1 CUG block: MBNL1-poly(CUG) RNA binding inhibition. Q9NR56. TR-FRET MBNL1-His/biotin-(CUG)12 binding, 665/545 ratio. Potency, µM (doses to about 57.5 µM), for the others: at the top dose activity change, negative = inhibition, hits mostly inhibitors. 0.036% of 280,000 active. AID 2675; active = well fitted inhibition curve with a large enough effect in the signal ratio, with a control signal flat, not every such curve was filed as active; inconclusive = small, poorly fitted or top-dose-only effect, or effect the other way, or a change in a side signal; inactive = no such curve, though single readings can be large or run the other way; the % refers to the signal ratio; note: potency is the fitted concentration of half-maximal effect; % is set by controls: 0 for no effect and ±100 for the full control effect
# Target sequence (Q9NR56 whole entry, looked up): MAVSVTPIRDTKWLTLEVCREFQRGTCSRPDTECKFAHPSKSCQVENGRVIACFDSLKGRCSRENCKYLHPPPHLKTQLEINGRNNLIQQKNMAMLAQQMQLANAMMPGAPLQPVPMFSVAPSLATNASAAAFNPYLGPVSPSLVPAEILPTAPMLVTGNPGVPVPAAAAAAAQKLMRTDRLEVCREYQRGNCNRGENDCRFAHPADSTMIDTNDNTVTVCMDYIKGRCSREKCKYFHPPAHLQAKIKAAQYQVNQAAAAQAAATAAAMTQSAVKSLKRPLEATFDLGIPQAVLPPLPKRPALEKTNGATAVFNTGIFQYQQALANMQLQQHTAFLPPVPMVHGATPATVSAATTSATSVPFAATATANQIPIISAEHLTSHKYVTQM
#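 Compounds (final 92 nM to 58 uM) are added to His-tagged MBNL1 and biotin-(CUG)12, then terbium anti-His antibody and streptavidin-XL665 (5 nM final). After 60 min at room temperature, the 665/545 nm ratio is read.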
# Six1-Eya2 blk: blocks human Six1 binding to Eya2 | activity change, % (test concentration not listed) | AlphaScreen GST-Six1/His-Eya2 binding, biochemical; stronger effect = lower value | 0.56% of 360,000 active | AID 651725; in the data active = activity change below about -65%; inconclusive = mostly about -30% to -63%; note: % is set by controls: 0 for no effect and ±100 for the full control effect
#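 AlphaScreen luminescence read after one hour at 37 °C in darkness. Pin-transferred compounds met GST-Six1 and His-Eya2 protein (5X stock 250 nM/500 nM) plus glutathione donor and Ni-chelate acceptor beads (5X, 50 ug/mL).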
# CtBP-E1A blk: blocks the CtBP interaction with E1A. AlphaScreen GST-E1A/His-CtBP binding, 1536-well; stronger effect = lower value. activity change, % (test concentration not listed). 0.49% of 340,000 active. AID 651724; in the data active = activity change below about -65%; inconclusive = mostly about -30% to -63%; note: % is set by controls: 0 for no effect and ±100 for the full control effect
#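 GST-E1A and His-tagged CtBP (125 nM each as 5X stock) were preincubated with pin-transferred compound for 2 h at 37 °C in the dark, then glutathione donor and nickel acceptor beads were added for 1 h before AlphaScreen reading.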
# RORgamma inh: inhibitors of mouse ROR gamma transcriptional activity | Drosophila S2 Gal4-RORgamma UAS-luciferase reporter, 20 h | 5.4% of 310,000 active | P51450 | Potency, µM (highest dose often 53.6 µM), for inactives: at the highest dose activity change, negative = inhibition, hits mostly inhibitors; note: potency is the fitted concentration of half-maximal effect; % is set by controls: 0 for no effect and ±100 for the full control effect; nearly all actives have a fitted effect of over 60% in size
#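 Read-out: Photinus luciferase luminescence; inhibitors lower reporter signal. Insect Schneider cells with Gal4-ROR gamma fusion under metallothionein promoter, UAS reporter; 700 uM final copper sulfate induction, 20 hr, ambient temperature.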
# CBFb RUNX1 block: inhibitors of human CBF-beta and RUNX1 interaction | Q01196+Q13951 | AlphaScreen CBFb-His/RUNX1-biotin binding, biochemical | 230,000 tested, under 10 active | AID 1477 | Potency, µM (top dose mostly 59.8 µM), without a hit: top-dose activity, negative = inhibition, most hits filed as inhibitors; note: % of control where 0% means no effect
#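 Inhibition was taken as any reduction in AlphaScreen signal from the CBF-beta–RUNX1 pair (His and biotin tags, 30 nM each), measured after compound (15 min) and bead (90 min) incubations at room temperature.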
# Active calls of the source: *; ? = inconclusive; / = no result given; [ ] = remark or other dose. Unless noted, calls come from the whole dose curve; as a rule, active = well fitted curve in the direction sought with a large enough effect; inconclusive = small, poorly fitted or top-dose-only effect, or another doubt; inactive = no such curve, though single readings can be large; an effect the other way counts as inactive or inconclusive.
SMILES,VP16 counter,MBNL1 CUG block,Six1-Eya2 blk,CtBP-E1A blk,RORgamma inh,CBFb RUNX1 block
Cn1cc(C(C[N+](=O)[O-])c2ccccc2)c2ccccc21 (centres undefined),3.1%,-11.0%,2.9,0.1,?,/
O=C(Nc1ccc(Cl)c(C(F)(F)F)c1)c1ccncc1,22.2%,?,0.5,0.1,-2.8%,-1.6%
COCCCN=Cc1c(-c2ccccc2)[nH]n(-c2nc3ccccc3s2)c1=O,?,13.5%,0.7,-11.0,8.91µM*,3.6%
CCC(=O)CC(NC(=O)OC)c1ccccc1 (centres undefined),3.7%[10 µM],/,/,/,-17.5%[10 µM],3.6%[13.1 µM]
O=C(CSc1ncccn1)NCc1ccc(F)cc1,-1.1%,4.1%,6.4,4.5,1.0%,-6.4%
O=C(O[C@@H]1Cc2c(O)cc(O)cc2OC1c1ccc(O)c(O)c1)c1cc(O)c(O)c(O)c1 (some centres undefined),-5.4%,/,/,/,-32.1%,/
O=C(Nc1nc2ccccc2[nH]1)c1ccccc1OC(F)F,10µM*,-4.7%,-1.0,-27.7,7.94µM*,/
C[C@H](CO)N1C[C@H](C)[C@H](CN(C)C(=O)NC2CCCCC2)Oc2cc(-c3cccnc3)ccc2S1(=O)=O,/,/,-1.1,0.4,/,/
COc1ccccc1C(=O)NS(=O)(=O)c1ccc(C)cc1,/,/,0.3,/,/,/
Cc1cc(C)cc(-n2c3nc4ccccc4nc3c3c(=O)n(Cc4ccco4)cnc32)c1,11.2µM*,?,5.7,-1.5,11.2µM*,-2.9%
CCc1nc2ccc(C(=O)NCC3CCCCC3)cn2c1N(CCC(C)C)CCN(C)C,/,/,-6.4,0.1,/,/
CSc1ccccc1NC(=O)c1ccccn1,1.26µM*,?,6.7,-0.6,0.447µM*,6.8%
O=C(CNC(=O)c1ccccc1)N/N=C/c1cc(Br)ccc1O,7.08µM*,64.1%,-65.0*,9.6,2.51µM*,-11.3%
COc1ccc(Cc2c(C3CCCCC3)nc3c(C)cc(Br)cn23)c(C)c1,/,/,6.7,0.2,/,/
CCC(=O)Nc1nnc(S(=O)(=O)N2c3ccccc3CC2C)s1 (centres undefined),-1.3%,-5.5%,5.8,-23.1,0.7%,/
C/C(CC(=O)NC(C)(C)C)=N\NC(=O)c1ccccc1N,-2.2%,-1.0%,-0.7,11.3,?,-2.4%
CC1CCN(C(=S)NC(=O)c2cccc([N+](=O)[O-])c2)CC1,0.631µM*,26.7%,-12.9,-6.4,0.708µM*,/
CN(C)S(=O)(=O)c1cccc(NC(=O)c2ccccc2SCC(=O)N2CCCC2)c1,/,/,-0.3,3.5,/,/
CN1/C(=C\C(=S)NC(=O)c2ccc([N+](=O)[O-])cc2)C(C)(C)c2ccccc21,3.98µM*,12.7%,?,?,3.55µM*,-6.1%
Fc1ccc(NC(=S)NCCc2ccc(Cl)cc2)cc1,3.16µM*,1.6%,6.4,8.9,1.12µM*,0.4%
O=C(/C=N/NC(=O)c1ccccc1Br)c1ccccc1,13.9%,?,-3.3,17.7,?,-3.3%
CCNC(=S)N/N=C(\C)c1ccc2c(c1)OCCO2,7.08µM*,-0.2%,-4.4,-1.7,2.82µM*,-6.3%
COc1ccc(CNC(=S)NC2CCCC2)cc1,7.94µM*,-4.0%,14.0,0.0,8.91µM*,-5.2%
Cc1cccc(N2CCN(C(=O)Cn3sc4nc(C)cc(C)c4c3=O)CC2C)c1 (centres undefined),12.6µM*,1.6%,-1.0,3.3,7.08µM*,-6.7%
COc1ccccc1-c1cnc(C(O)c2cc(Cl)cc(Cl)c2)[nH]1 (centres undefined),/,/,-12.1,-2.6,/,/
Cc1oc(-c2cccc3ccccc23)nc1CN1CCC[C@H]1CO,?,5.0%,-9.0,-0.1,7.08µM*,1.0%
Cc1cc(C)n2c(Nc3ccc4c(c3)OCCO4)c(-c3ccccn3)nc2n1,/,/,-88.8*,?,/,/
C/C(CC(=O)Nc1ccc(N(C)C)cc1)=N\NC(=O)c1ccc(C(C)(C)C)cc1,3.98µM*,-4.9%,-2.0,/,?,/
O=C(/C=C/c1ccc([N+](=O)[O-])cc1)OCC(=O)N1CCCC1,/,/,1.2,-68.4*,/,/
